# From paper PMC9911399, “Two distinct binding modes provide the RNA-binding protein RbFox with extraordinary sequence specificity”
# Where a chain is given by its changes, count along the chain named. The full ranking holds about 16,000 sequences; the median of “ka relative to ugcaugu” is about 0.0091, and the highest 2% start at about 0.032. The list comes from a sample in which the highest values are over-represented; it also holds similar and randomly drawn sequences.
# T1: RBFOX1 RRM (Homo sapiens, UniProt Q9NWB1 109-208)
# T1 sequence: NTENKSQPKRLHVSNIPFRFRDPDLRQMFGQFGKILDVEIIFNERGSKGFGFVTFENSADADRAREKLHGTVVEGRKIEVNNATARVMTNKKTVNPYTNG
# B1: CUGUGUG (DNA:RNA)
# RNA: GGGAGACCGGAAUUCAGAUUGUCCCUGUGUGUUAAAUCCCGUCGUAGCCACCA
# DNA 1: CAATCTGAATTCCGGTCTCCC
# DNA 2: TGGTGGCTACGACGGGATT
# B2: ACUCAGC (DNA:RNA)
# RNA: GGGAGACCGGAAUUCAGAUUGUCCACUCAGCUUAAAUCCCGUCGUAGCCACCA
# DNA 1: CAATCTGAATTCCGGTCTCCC
# DNA 2: TGGTGGCTACGACGGGATT
# B3: GUAGGCC (DNA:RNA)
# RNA: B1 RNA with C25G, G27A, U28G, U30C, G31C
# DNA 1: CAATCTGAATTCCGGTCTCCC
# DNA 2: TGGTGGCTACGACGGGATT
# B4: UAAAGUG (DNA:RNA)
# RNA: B1 RNA with C25U, U26A, G27A, U28A
# DNA 1: CAATCTGAATTCCGGTCTCCC
# DNA 2: TGGTGGCTACGACGGGATT
# B5: CACUAAU (DNA:RNA)
# RNA: B1 RNA with U26A, G27C, G29A, U30A, G31U
# DNA 1: CAATCTGAATTCCGGTCTCCC
# DNA 2: TGGTGGCTACGACGGGATT
# B6: UACCGCC (DNA:RNA)
# RNA: B2 RNA with A25U, C26A, U27C, A29G, G30C
# DNA 1: CAATCTGAATTCCGGTCTCCC
# DNA 2: TGGTGGCTACGACGGGATT
# B7: AAUUCUA (DNA:RNA)
# RNA: B2 RNA with C26A, C28U, A29C, G30U, C31A
# DNA 1: CAATCTGAATTCCGGTCTCCC
# DNA 2: TGGTGGCTACGACGGGATT
# B8: UGCAUCC (DNA:RNA)
# RNA: B2 RNA with A25U, C26G, U27C, C28A, A29U, G30C
# DNA 1: CAATCTGAATTCCGGTCTCCC
# DNA 2: TGGTGGCTACGACGGGATT
# B9: UGCAUCG (DNA:RNA)
# RNA: B1 RNA with C25U, U26G, G27C, U28A, G29U, U30C
# DNA 1: CAATCTGAATTCCGGTCTCCC
# DNA 2: TGGTGGCTACGACGGGATT
# B10: UGCAUCA (DNA:RNA)
# RNA: GGGAGACCGGAAUUCAGAUUGUCCUGCAUCAUUAAAUCCCGUCGUAGCCACCA
# DNA 1: CAATCTGAATTCCGGTCTCCC
# DNA 2: TGGTGGCTACGACGGGATT
# B11: AGGGCCC (DNA:RNA)
# RNA: B2 RNA with C26G, U27G, C28G, A29C, G30C
# DNA 1: CAATCTGAATTCCGGTCTCCC
# DNA 2: TGGTGGCTACGACGGGATT
# B12: GUGAUCC (DNA:RNA)
# RNA: B10 RNA with U25G, G26U, C27G, A31C
# DNA 1: CAATCTGAATTCCGGTCTCCC
# DNA 2: TGGTGGCTACGACGGGATT
# B13: AGGGUCU (DNA:RNA)
# RNA: B10 RNA with U25A, C27G, A28G, A31U
# DNA 1: CAATCTGAATTCCGGTCTCCC
# DNA 2: TGGTGGCTACGACGGGATT
# B14: GCUUGCA (DNA:RNA)
# RNA: B2 RNA with A25G, C28U, A29G, G30C, C31A
# DNA 1: CAATCTGAATTCCGGTCTCCC
# DNA 2: TGGTGGCTACGACGGGATT
# B15: GCUUUGC (DNA:RNA)
# RNA: B2 RNA with A25G, C28U, A29U
# DNA 1: CAATCTGAATTCCGGTCTCCC
# DNA 2: TGGTGGCTACGACGGGATT
# B16: GCUUGCU (DNA:RNA)
# RNA: B2 RNA with A25G, C28U, A29G, G30C, C31U
# DNA 1: CAATCTGAATTCCGGTCTCCC
# DNA 2: TGGTGGCTACGACGGGATT
# B17: GCUUGCG (DNA:RNA)
# RNA: B1 RNA with C25G, U26C, G27U, U30C
# DNA 1: CAATCTGAATTCCGGTCTCCC
# DNA 2: TGGTGGCTACGACGGGATT
# B18: GCUUAAA (DNA:RNA)
# RNA: B2 RNA with A25G, C28U, G30A, C31A
# DNA 1: CAATCTGAATTCCGGTCTCCC
# DNA 2: TGGTGGCTACGACGGGATT
# B19: CGUUGCA (DNA:RNA)
# RNA: B1 RNA with U26G, G27U, U30C, G31A
# DNA 1: CAATCTGAATTCCGGTCTCCC
# DNA 2: TGGTGGCTACGACGGGATT
# B20: CCGCUUG (DNA:RNA)
# RNA: B1 RNA with U26C, U28C, G29U
# DNA 1: CAATCTGAATTCCGGTCTCCC
# DNA 2: TGGTGGCTACGACGGGATT
# B21: CGCUUGC (DNA:RNA)
# RNA: B10 RNA with U25C, A28U, C30G, A31C
# DNA 1: CAATCTGAATTCCGGTCTCCC
# DNA 2: TGGTGGCTACGACGGGATT
# B22: GUCCGCU (DNA:RNA)
# RNA: B1 RNA with C25G, G27C, U28C, U30C, G31U
# DNA 1: CAATCTGAATTCCGGTCTCCC
# DNA 2: TGGTGGCTACGACGGGATT
# Target: T1, RBFOX1 RRM
# Test: EMSA; HiTS-Eq, 1 nM pool, 10 min; buffer printed only for the single-RNA assays: 10 mM Tris pH 7.5, 150 mM NaCl, 3.4 mM EDTA, 0.001% NP-40, 30 C
# Details: tags: His6 N-terminal (pET28a); label: 5' 32P
# In short: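 A pool of RNA with 7 randomized nucleotides, 5′-radiolabelled and with DNA-annealed flanks, was equilibrated at 1 nM for 10 min in 50 µL with purified RbFox RRM, wild type or mutant, across increasing protein concentrations. Free RNA was separated by 8% native PAGE, excised, reverse-transcribed, barcoded by PCR and sequenced. Relative association constants were obtained from read-count changes of each RNA species versus the control reaction and normalised to the cognate motif.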
row,Binder,binding signal
1,B1,0.027 KA relative to UGCAUGU
2,B2,0.00534 KA relative to UGCAUGU
3,B3,0.00837 KA relative to UGCAUGU
4,B4,0.00935 KA relative to UGCAUGU
5,B5,0.00175 KA relative to UGCAUGU
6,B6,0.00921 KA relative to UGCAUGU
7,B7,0.00109 KA relative to UGCAUGU
8,B8,0.0337 KA relative to UGCAUGU
9,B9,0.0295 KA relative to UGCAUGU
10,B10,0.0118 KA relative to UGCAUGU
11,B11,0.0184 KA relative to UGCAUGU
12,B12,0.0187 KA relative to UGCAUGU
13,B13,0.0254 KA relative to UGCAUGU
14,B14,0.0329 KA relative to UGCAUGU
15,B15,0.0232 KA relative to UGCAUGU
16,B16,0.0354 KA relative to UGCAUGU
17,B17,0.0193 KA relative to UGCAUGU
18,B18,0.00504 KA relative to UGCAUGU
19,B19,0.0228 KA relative to UGCAUGU
20,B20,0.0253 KA relative to UGCAUGU
21,B21,0.032 KA relative to UGCAUGU
22,B22,0.0113 KA relative to UGCAUGU
